According to PubChem BioAssay (Tox21):
A number with no mark means an inactive call. Inconclusive results are not listed. A call without a number means that no potency is given here. Calls of active or inactive are those of the source. Unless noted, calls follow the shape of the dose curve; as a rule, active = well fitted curve in the direction sought with a large enough effect in the repeat runs; inconclusive = weak or mixed curves; inactive = no such curve, though single readings can be large; an effect the other way counts as inactive or inconclusive.

Tests used:
[1] = A CellTox Green Cytotoxicity Assay to monitor cytotoxicity in HepG2 cells - 24 hour (AID 1224878); also: nearly all actives have a fitted effect of over 45% in size
Procedure, shortened: (§1)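 Cells and non-lytic dye reagent are dispensed together (600 HepG2 cells/well) and incubated 5 h before DMSO compound transfer. Kinetic fluorescence is then recorded in the same wells during 40 h at 37 C.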

[2] = A CellTox Green Cytotoxicity Assay to monitor cytotoxicity in HepG2 cells - 40 hour (AID 1224879); also: nearly all actives have a fitted effect of over 40% in size
Procedure, shortened: as §1

[3] = qHTS RealTime-Glo MT Cell Viability Assay in HEK293 cells - 0 hour (AID 1224880); also: top concentration of the series differs between compounds; nearly all actives have a fitted effect of over 45% in size
Procedure, shortened: (§2)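 Real-time viability in HEK293: signal arises when living cells convert a prosubstrate for NanoLuc in the medium, so luminescence tracks viable cell number. Compound (23 nL, DMSO) added 5 h post-seeding; kinetic reads at 0–40 h, 37 C.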

[4] = A CellTox Green Cytotoxicity Assay to monitor cytotoxicity in HEK293 cells - 32 hour (AID 1224881); also: nearly all actives have a fitted effect of over 40% in size
Procedure, shortened: (§3)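 Cells (HEK293, 600/well) and dye reagent are dispensed together. After 5 h at 37 C, 23 nL compound is pinned in. Plates stay at 37 C for 40 h with fluorescence read at 0h, 8h, 16h, 24h, 32h and 40h.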

[5] = A CellTox Green Cytotoxicity Assay to monitor cytotoxicity in HepG2 cells - 0 hour (AID 1224882); also: nearly all actives have a fitted effect of over 35% in size
Procedure, shortened: as §1

[6] = A CellTox Green Cytotoxicity Assay to monitor cytotoxicity in HepG2 cells - 32 hour (AID 1224883); also: nearly all actives have a fitted effect of over 50% in size
Procedure, shortened: as §1

[7] = A CellTox Green Cytotoxicity Assay to monitor cytotoxicity in HEK293 cells - 8 hour (AID 1224884); also: nearly all actives have a fitted effect of over 35% in size
Procedure, shortened: as §3

[8] = qHTS RealTime-Glo MT Cell Viability Assay in HepG2 cells - 16 hour (AID 1224885); also: nearly all actives have a fitted effect of over 50% in size
Procedure, shortened: (§4)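 Viability was tracked continuously by NanoLuc luminescence from prosubstrate reduced by living HepG2 cells, at successive time points over 40 h of compound exposure. Cells with reagent were preincubated 5 h at 37 °C before compound addition.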

[9] = qHTS RealTime-Glo MT Cell Viability Assay in HEK293 cells - 24 hour (AID 1224886); also: top concentration of the series differs between compounds; nearly all actives have a fitted effect of over 50% in size
Procedure, shortened: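 Viability tracked continuously by luminescence as live cells reduce a prosubstrate for NanoLuc; HEK293 cells preincubated 5 h, compound-treated at 37 C, and read at 0, 8, 16, 24, 32 and 40 h.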

[10] = qHTS RealTime-Glo MT Cell Viability Assay in HEK293 cells - 8 hour (AID 1224887); also: top concentration of the series differs between compounds; nearly all actives have a fitted effect of over 50% in size
Procedure, shortened: as §2

[11] = A CellTox Green Cytotoxicity Assay to monitor cytotoxicity in HEK293 cells - 16 hour (AID 1224888); also: nearly all actives have a fitted effect of over 35% in size
Procedure, shortened: as §3

[12] = qHTS assay to identify small molecule antagonists of the estrogen receptor alpha (ER-alpha) signaling pathway using the BG1 cell line in the presence of 0.1 nM 17-beta-estradiol - cell viability counter screen (AID 1259241); also: nearly all actives have a fitted effect of over 40% in size
Procedure, shortened: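 VM7Luc4E2 cells (endogenous full-length ER-alpha, 4xERE-luciferase), cultured 5 days in charcoal-stripped serum, exposed to compounds with 0.1 nM 17beta-estradiol (final) for 22 hr at 37C. Viability read in same wells as live-cell protease fluorescence after 30 min.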

[13] = qHTS assay to identify small molecule antagonists of the androgen receptor (AR) signaling pathway using the MDA cell line in the presence of 0.5 nM R1881 - cell viability counter screen (AID 1259242); also: nearly all actives have a fitted effect of over 45% in size
Procedure, shortened: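 Steps: plate MDA-kb2 cells, rest 5 hr at 37C without CO2; pin in compounds in DMSO; add R1881 to 0.5 nM final; incubate 16 hr; add CellTiter-Fluor, 30 min; read fluorescence.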

[14] = target: Estrogen receptor (Homo sapiens) (UniProt P03372); experiment: qHTS assay to identify small molecule antagonists of the estrogen receptor alpha (ER-alpha) signaling pathway using the BG1 cell line in the presence of 0.1 nM 17-beta-estradiol (AID 1259244); also: nearly all actives have a fitted effect of over 50% in size
Procedure, shortened: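 Antagonist mode: compounds in DMSO are pinned onto VM7Luc4E2 reporter cells, 0.1 nM final 17beta-estradiol is added, and after 22 h at 37C luciferase luminescence is measured with ONE-Glo.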

[15] = qHTS assay to identify small molecule HDAC inhibitors (AID 1259364);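 also: wild-type HCT-116 cells with endogenous class I/II HDAC activity; top concentration of the series differs between compounds; nearly all actives have a fitted effect of over 45% in size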
Procedure, shortened: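 Cells (HCT-116, wild type) are seeded at 1,500 per well, incubated overnight, treated with compound in DMSO for 2 hr, then developed with HDAC-Glo I/II reagent for 30 min at room temperature.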

[16] = qHTS assay to identify small molecule HDAC inhibitors - cell viability counter screen (AID 1259365)
Procedure, shortened: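 Wild-type HCT-116 cells, 1,500/well, cultured overnight, then compound-treated 2 h at 37 C. Viability measured as ATP luminescence with CellTiter-Glo after 30 min at room temperature.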

[17] = qHTS RealTime-Glo MT Cell Viability Assay in HepG2 cells - 0 hour (AID 1224889); also: nearly all actives have a fitted effect of over 50% in size
Procedure, shortened: as §4

[18] = A CellTox Green Cytotoxicity Assay to monitor cytotoxicity in HepG2 cells - 8 hour (AID 1224890); also: nearly all actives have a fitted effect of over 45% in size
Procedure, shortened: as §1

[19] = qHTS assay to identify small molecule phospholipidosis (PLD) inducers (AID 1259344; active = well fitted curve in the direction sought with a large enough effect; an effect the other way counts as inactive or inconclusive)
Procedure, shortened: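 Accumulated phospholipid, stained red by LipidTOX during 24 h compound treatment of HepG2 cells at 37 C, is quantified from images as pit number and intensity, normalised per cell using Hoechst-stained nuclei.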

[20] = target: Androgen receptor (Homo sapiens) (UniProt P10275); experiment: qHTS assay to identify small molecule antagonists of the androgen receptor (AR) signaling pathway using the MDA cell line in the presence of 0.5 nM R1881 (AID 1259243); also: nearly all actives have a fitted effect of over 50% in size; also: potency is read from the fitted curve at half-maximal effect
Procedure, shortened: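 Stably transfected MDA-kb2 cells express luciferase from an MMTV promoter bearing both AR and GR response elements. Compounds plus 0.5 nM R1881 (final) were incubated 16 hr at 37C without CO2, then luminescence measured.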

Chain of Androgen receptor (Homo sapiens) (P10275 whole entry, looked up): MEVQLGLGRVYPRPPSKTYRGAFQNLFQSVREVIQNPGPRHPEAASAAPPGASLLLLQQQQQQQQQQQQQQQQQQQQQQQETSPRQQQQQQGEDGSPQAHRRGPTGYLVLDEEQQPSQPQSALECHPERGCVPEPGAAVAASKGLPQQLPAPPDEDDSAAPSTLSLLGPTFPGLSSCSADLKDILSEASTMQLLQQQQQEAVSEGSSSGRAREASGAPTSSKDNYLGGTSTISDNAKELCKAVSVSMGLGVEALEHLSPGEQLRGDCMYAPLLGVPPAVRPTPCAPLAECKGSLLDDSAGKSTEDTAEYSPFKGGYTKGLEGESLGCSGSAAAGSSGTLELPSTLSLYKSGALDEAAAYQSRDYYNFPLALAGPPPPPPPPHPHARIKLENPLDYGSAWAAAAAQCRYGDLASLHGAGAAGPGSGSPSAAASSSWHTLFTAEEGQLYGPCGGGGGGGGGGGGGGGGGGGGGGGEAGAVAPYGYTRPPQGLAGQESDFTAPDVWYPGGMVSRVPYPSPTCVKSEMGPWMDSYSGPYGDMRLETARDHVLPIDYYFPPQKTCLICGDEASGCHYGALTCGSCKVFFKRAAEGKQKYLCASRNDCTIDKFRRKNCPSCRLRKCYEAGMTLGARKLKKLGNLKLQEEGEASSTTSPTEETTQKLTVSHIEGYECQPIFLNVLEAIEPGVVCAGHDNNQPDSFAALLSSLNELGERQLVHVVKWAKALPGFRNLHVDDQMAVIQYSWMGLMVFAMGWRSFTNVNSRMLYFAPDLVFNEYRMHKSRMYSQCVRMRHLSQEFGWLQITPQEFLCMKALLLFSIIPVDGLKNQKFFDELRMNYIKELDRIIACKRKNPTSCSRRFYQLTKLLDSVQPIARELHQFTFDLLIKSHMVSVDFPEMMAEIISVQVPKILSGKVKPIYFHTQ
Chain of Estrogen receptor (Homo sapiens) (P03372 whole entry, looked up): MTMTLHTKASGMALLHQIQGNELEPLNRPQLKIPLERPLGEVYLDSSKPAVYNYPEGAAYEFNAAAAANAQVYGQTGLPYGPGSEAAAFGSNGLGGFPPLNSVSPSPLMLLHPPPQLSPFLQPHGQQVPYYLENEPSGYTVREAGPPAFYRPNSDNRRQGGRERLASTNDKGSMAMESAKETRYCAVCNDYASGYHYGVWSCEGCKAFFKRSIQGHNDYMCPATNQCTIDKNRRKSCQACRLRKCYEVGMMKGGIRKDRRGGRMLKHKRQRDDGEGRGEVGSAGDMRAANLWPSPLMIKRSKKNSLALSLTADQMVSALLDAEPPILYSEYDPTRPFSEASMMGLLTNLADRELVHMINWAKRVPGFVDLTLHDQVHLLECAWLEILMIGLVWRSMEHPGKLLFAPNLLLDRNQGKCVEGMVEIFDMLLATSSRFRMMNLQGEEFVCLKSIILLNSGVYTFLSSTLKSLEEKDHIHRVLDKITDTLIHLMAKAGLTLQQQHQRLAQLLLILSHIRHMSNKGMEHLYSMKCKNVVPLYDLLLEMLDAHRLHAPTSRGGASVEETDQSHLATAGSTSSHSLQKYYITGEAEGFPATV

SMILES | Potency [1] | Potency [2] | Potency [3] | Potency [4] | Potency [5] | Potency [6] | Potency [7] | outcome [8] | outcome [9] | outcome [10] | Potency [11] | outcome [12] | outcome [13] | outcome [14] | Potency [15] | outcome [16] | Potency [17] | Potency [18] | Potency [19] | Potency [20]
CC(=O)Oc1ccc(C(C)=O)cc1 | inactive | inactive | inactive | inactive | inactive | inactive | inactive | inactive | inactive | inactive | inactive | inactive | inactive | inactive | inactive | inactive | – | – | – | –
CCN1CCN(C(=O)N[C@@H](C(=O)N[C@@H]2C(=O)N3[C@@H]2SC(C)(C)[C@H]3C(=O)O)c2ccccc2)C(=O)C1=O | inactive | inactive | inactive | inactive | inactive | inactive | inactive | inactive | inactive | inactive | – | inactive | inactive | inactive | – | inactive | inactive | inactive | inactive | –
CC(C)OCCO | inactive | inactive | inactive | inactive | inactive | inactive | inactive | inactive | inactive | inactive | inactive | inactive | inactive | – | inactive | inactive | inactive | – | – | –
COC(=O)c1ccc(NC(C)=O)cc1OC | inactive | inactive | inactive | inactive | inactive | inactive | inactive | inactive | inactive | inactive | – | inactive | inactive | inactive | inactive | inactive | inactive | inactive | – | inactive
N#Cc1ccccc1C#N | inactive | inactive | inactive | inactive | inactive | inactive | inactive | inactive | inactive | inactive | – | inactive | inactive | – | inactive | inactive | inactive | inactive | – | inactive
Cc1cc(N)no1 | inactive | inactive | inactive | inactive | inactive | inactive | inactive | inactive | inactive | inactive | inactive | inactive | inactive | – | – | inactive | inactive | – | – | –
CSC(=O)c1cccc2nnsc12 | inactive | inactive | inactive | inactive | inactive | inactive | inactive | inactive | inactive | inactive | – | inactive | inactive | inactive | inactive | inactive | inactive | inactive | – | 15.4 µM (active)
CCCCc1ccc(Cl)cc1 | inactive | inactive | inactive | inactive | inactive | inactive | inactive | inactive | inactive | inactive | inactive | inactive | inactive | – | inactive | inactive | inactive | – | – | –
COc1ccc(Cl)cc1C | inactive | inactive | inactive | inactive | inactive | inactive | inactive | inactive | inactive | inactive | inactive | – | inactive | – | – | inactive | inactive | – | – | –
CC(C)=CCC/C(C)=C\C#N | inactive | inactive | inactive | inactive | inactive | inactive | inactive | inactive | inactive | inactive | inactive | – | inactive | inactive | inactive | inactive | inactive | – | – | –
c1coc(Cn2cccc2)c1 | inactive | inactive | inactive | inactive | inactive | inactive | inactive | inactive | inactive | inactive | inactive | inactive | inactive | inactive | inactive | inactive | – | inactive | – | –
CCCCCCCCCCCCCCBr | inactive | inactive | inactive | inactive | inactive | inactive | inactive | inactive | inactive | inactive | – | inactive | inactive | inactive | inactive | inactive | inactive | inactive | – | –
CC(C)(C)C(=O)CCc1ccc(Cl)cc1 | inactive | inactive | inactive | inactive | inactive | inactive | inactive | inactive | inactive | inactive | inactive | inactive | inactive | inactive | – | inactive | – | inactive | – | –
CCCCNCC | inactive | inactive | inactive | inactive | inactive | inactive | inactive | inactive | inactive | inactive | inactive | inactive | inactive | inactive | inactive | inactive | – | – | – | –
CCCCCCCCC1CO1 (stereo not drawn) | inactive | inactive | inactive | inactive | inactive | inactive | inactive | inactive | inactive | inactive | – | inactive | inactive | – | – | inactive | inactive | inactive | – | inactive
Cc1ccccc1C#N | inactive | inactive | inactive | inactive | inactive | inactive | inactive | inactive | inactive | inactive | inactive | – | inactive | inactive | inactive | inactive | inactive | – | – | –
CCCOc1ccc(C(=O)OCCN(CC)CC)cc1N | inactive | inactive | inactive | inactive | inactive | inactive | inactive | inactive | inactive | inactive | inactive | inactive | inactive | – | inactive | inactive | – | inactive | inactive | –
